From PubChem BioAssay
Fam108B counter: Fam108B inhibition, counter-screen for RBBP9 inhibitors | recombinant Fam108B, FP-Rh probe fluorescence polarization | inhibition, % at 9.51 µM | hit rate 0.33% among 300,000 | AID 1947;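 active = inhibition above the screen mean inhibition plus 3 SD, computed separately per campaign, cut at about 18% in these data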;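 note: inhibitors lower polarization as less probe binds the enzyme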
GSTO1 counter: blocks human GSTO1 in RBBP9 counter-screen; recombinant GSTO1, activity-based probe fluorescence polarization; AID 1974; P78417; hit rate 1.1% among 300,000; inhibition, % at 5.96 µM;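 active = inhibition above the campaign mean inhibition plus 3 SD, cut at about 35% in these data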;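 note: 0% = GSTO1-1 with DMSO and 100% = wells lacking GSTO1-1 enzyme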
Target sequence (P78417 whole entry, looked up): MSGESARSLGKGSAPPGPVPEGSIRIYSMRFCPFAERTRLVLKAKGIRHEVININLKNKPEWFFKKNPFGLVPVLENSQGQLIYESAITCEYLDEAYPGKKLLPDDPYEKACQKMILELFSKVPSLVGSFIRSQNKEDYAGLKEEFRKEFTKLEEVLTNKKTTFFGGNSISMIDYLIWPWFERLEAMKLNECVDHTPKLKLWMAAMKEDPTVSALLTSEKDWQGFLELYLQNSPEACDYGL
LYPLA1 inh: LYPLA1 (human) inhibition in PME1 counter-screen; hit rate 0.16% among 320,000; recombinant LYPLA1, FP-Rh probe fluorescence polarization; inhibition, % at 5.9 µM; O75608; AID 2174;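 active = inhibition above the mean of all tested compounds plus 3 SD, set per campaign, cut at about 14% in these data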;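 note: inhibitors block serine hydrolase probe labeling of LYPLA1 so polarization falls; 0% = enzyme with DMSO and 100% = wells lacking LYPLA1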
PME-1 primary: blocks human protein phosphatase methylesterase 1; recombinant PME-1, FP-Rh probe fluorescence polarization; inhibition, % at 5.9 µM; hit rate 0.53% among 320,000;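 active = inhibition above the campaign mean of all compounds plus 3 SD, cut at about 26% in these data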;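 note: competitive labeling of PME-1 active site by serine hydrolase directed probe; 0% = PME-1 with DMSO and 100% = wells lacking PME-1 enzyme; inhibitors block probe labeling so polarization falls and inhibition rises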
PAD4 inh: PAD4 (human) enzyme inhibition; Q9UM07; recombinant PAD4, RCA probe fluorescence polarization; inhibition, % at 6.36 µM; hit rate 0.41% among 330,000;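 active = percent inhibition above a cutoff equal to the mean of all tested compounds plus 3 SD, cut at about 15% in these data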;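 note: 0% = PAD4 with RCA probe and DMSO and 100% = probe without PAD4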
LYPLA2 counter: LYPLA2 (human) inhibition in PME1 counter-screen; recombinant LYPLA2, FP-Rh probe fluorescence polarization; inhibition, % at 5.9 µM; hit rate 0.38% among 320,000;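 active = inhibition above the screen-wide mean plus 3 SD, limit set per campaign, cut at about 26% in these data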;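 note: 0% = LYPLA2 with DMSO and 100% = wells lacking LYPLA2 enzyme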
Target sequence (O95372 whole entry, looked up): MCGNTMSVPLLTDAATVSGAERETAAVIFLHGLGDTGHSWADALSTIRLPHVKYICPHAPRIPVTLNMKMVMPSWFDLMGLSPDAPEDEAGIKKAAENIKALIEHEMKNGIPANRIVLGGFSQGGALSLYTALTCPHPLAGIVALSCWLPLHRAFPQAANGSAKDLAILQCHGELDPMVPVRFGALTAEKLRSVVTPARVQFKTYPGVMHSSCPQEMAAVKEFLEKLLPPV
GSTO1 inh conf: GSTO1 (human) inhibition, confirmation; shares compounds with GSTO1 counter; AID 2176; hit rate 54% among 2,400; recombinant GSTO1, probe fluorescence polarization; inhibition, % at 5.96 µM;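 active = inhibition above the primary screen's cutoff, its mean inhibition plus 3 SD, cut at about 35% in these data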;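 note: loss of polarization as inhibitors block binding of rhodamine sulfonate ester activity probe; 0% = GSTO1 with DMSO and 100% = wells lacking GSTO1 enzyme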
PAD4 confirm: PAD4 (human) inhibition, confirmed; shares compounds with PAD4 inh; recombinant PAD4, RCA probe fluorescence polarization; inhibition, % at 6.36 µM; hit rate 28% among 1,200; AID 488796;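 active = mean inhibition across replicates above the hit cutoff set by the earlier primary screen, cut at about 15% in these data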;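 note: inhibitors block active-site labeling by the probe so polarization falls; 0% = PAD4 with probe and DMSO and 100% = probe without PAD4 enzyme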
* hit, by the source's call; . = no result shown. Hits are enriched below; roughly 1.8% of the tested compounds scored in any of these assays.

SMILES	Fam108B counter	GSTO1 counter	LYPLA1 inh	PME-1 primary	PAD4 inh	LYPLA2 counter	GSTO1 inh conf	others
COc1cc(C(c2c(C)[nH]n(-c3ccccc3)c2=O)c2c(C)[nH]n(-c3ccccc3)c2=O)cc(OC)c1OC	-0.8	79.2*	2.7	5.6	69.5*	6.0	.	PAD4 confirm=3.5
C#CC[N+]1(C)C2CCC1CC(O)C2 (configuration not stated)	-6.8	-8.4	0.1	-4.1	-10.3	-2.0	.
Nc1c(C(=O)OC2CCCCC2)c2nc3ccccc3nc2n1CC1CCCO1 (configuration not stated)	3.4	41.9*	-4.4	5.2	-12.5	3.5	-1.5
Nc1cc(Cl)cc(C(=O)O)c1Cl	.	.	-0.1	-2.5	-4.0	-3.0	.
CCCCOCCCn1c(N)c(C(=O)OCCOC)c2nc3ccccc3nc21	3.3	37.8*	-1.2	-1.6	-11.5	-7.1	35.4*
Cc1cnc(NC(=O)CN2CCCCC2)s1	0.4	-1.2	-2.2	-4.9	4.2	2.2	.
C[n+]1c(-c2ccccc2)sc2ccccc21	-0.5	2.6	2.8	3.2	14.8*	1.8	.	PAD4 confirm=6.2
CN(CCc1ccccc1)Cc1c[nH]c2ccccc12	8.0	13.4	1.1	5.2	3.1	7.2	.
COc1cc2c(cc1OC)-c1c(OC)c(OC)cc3c1C(C2)N(C)CC3 (configuration not stated)	0.3	69.6*	0.4	1.9	47.2*	1.7	78.2*	PAD4 confirm=26.0*
CC(=O)[C@@]1(O)CCC2C3CC=C4C[C@@H](O)CC[C@]4(C)C3CC[C@@]21C (some centres not stated)	.	.	.	.	-3.6	.	.
CC(C)OCCCNC(=O)c1c(N)n(CC2CCCO2)c2nc3ccccc3nc12 (configuration not stated)	7.2	24.3	-0.3	-1.0	-4.2	-2.6	.
CCOC(=O)c1c(NC(=O)c2c(N)n(CCCOC)c3nc4ccccc4nc23)sc2c1CCCC2	1.0	-6.5	6.4	2.6	-5.0	1.4	.
CCCCCn1c(N)c(C(=O)NCc2cccs2)c2nc3ccccc3nc21	4.9	60.1*	-2.1	9.6	65.0*	8.0	5.3	PAD4 confirm=-12.3
O=C(CCl)Nc1nccs1	12.1	91.9*	0.5	0.3	-0.8	-0.9	98.7*
CCOC(=O)C(NC(=O)CC)(Nc1ccc(C(O)(C(=O)OCC)C(F)(F)F)cc1C)C(F)(F)F (configuration not stated)	-4.7	6.8	-3.8	1.4	-1.8	-0.2	.
C[CH2][Hg][S]c1ccccc1C(=O)O	-4.3	19.4	1.3	-9.7	37.7*	3.9	.	PAD4 confirm=50.1*
CCCCn1c(N)c(C(=O)OCCOC)c2nc3ccccc3nc21	-0.7	16.8	1.7	7.7	-5.0	0.2	.
Cc1ccc(Cn2nnnc2CN2CCC(n3nnc4cc(C(F)(F)F)ccc43)CC2)cc1	2.7	-7.6	-1.4	-1.4	1.0	15.2	.
COC(=O)C1=C(c2ccc(F)cc2OCc2ccccc2)C[C@@H]2CC[C@H]1N2C(=O)NCCOc1ccc(OC)cc1	.	.	-1.6	-1.1	2.5	-1.0	.
COC(=O)CNC(=O)c1cn(CCC#N)nc1-c1ccc(F)cc1	-8.6	-2.6	-1.0	-5.7	-6.7	-7.5	.
C=CCn1c(O)c(C(C)=Nc2ccc(N(CC)CC)cc2)c(=O)[nH]c1=O	0.5	14.1	0.3	2.9	18.8*	2.4	.	PAD4 confirm=-6.9
N/C(=N\N=C\c1ccc(O)cc1O)N[N+](=O)[O-]	2.0	11.4	0.2	3.1	-0.6	-1.4	.
CCOC(=O)C(NC(=O)CCl)(Nc1ccc(C(O)(C(=O)OCC)C(F)(F)F)cc1)C(F)(F)F (configuration not stated)	-0.8	52.6*	-1.9	3.6	0.3	0.5	74.3*
CCOc1ccccc1-n1c(O)c(C=Nc2ccc(N(CC)CC)cc2)c(=O)[nH]c1=O	-0.5	54.1*	-0.9	4.7	37.6*	-1.0	5.3	PAD4 confirm=3.0
CC(C)OC(=O)c1c(N)n(CC2CCCO2)c2nc3ccccc3nc12 (configuration not stated)	-0.7	44.9*	-0.4	-3.4	-16.2	-2.6	4.7
Nc1cc2nc3ccccc3nc2cc1N	9.6	56.4*	-6.0	17.0	-3.5	-4.9	41.0*
COc1ccc(Cn2c(N)c(C(=O)NCc3ccco3)c3nc4ccccc4nc32)cc1	1.6	24.1	-17.9	-10.4	-10.1	-12.2	.
